Screening results as filed in PubChem BioAssay.
Rows were chosen to be rich in hits. Some 12% of all compounds tested hit in one or more screens of this group.
Sfp inh: Sfp phosphopantetheinyl transferase inhibition; AID 1490; actives 3.5% (n = 310,000); Q9F4F7; Biochemical Sfp PPTase activity, qHTS; Potency, µM, for the others: largest response in the series, negative = inhibition, most hits filed as inhibitors;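 also: the enzyme is Sfp with the accession as filed and its product quenches rhodamine fluorescence; 0% = enzyme reaction without inhibitor and -100% = no enzyme wells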
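Step 1, compound plus 15 nM Sfp-PPTase, 15 min, room temperature. Step 2, add rhodamine-CoA (5 uM) and BHQ-2-YbbR (12.5 uM). Step 3, read 525/598 nm fluorescence at 0 and 30 min.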
BAZ2B block: BAZ2B (human) inhibition. Potency, µM (series often up to 114 µM), for inactives: top-dose activity change, negative = inhibition, actives largely listed as inhibitors. AID 504333. Q9UIF8. AlphaScreen BAZ2B-H3K14Ac peptide displacement. actives 4.4% (n = 360,000); also: % is scaled to controls: 0 for no effect and ±100 for the full control effect; nearly all actives have a fitted effect of over 60% in size
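AlphaScreen displacement of biotin-H3(5-23)K14Ac peptide (50 nM final) from BAZ2B (50 nM final) in PBS pH 7.4, 0.01% Tween-20; complex preformed 30 min RT, then compounds (top 110 uM) 30 min RT, beads 20 min dark.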
L3MBTL1 block: blocks human L3MBTL1 | Q9Y468 | AlphaScreen L3MBTL1–H3K9me1 peptide binding | Potency, µM (titrated, usually from 57.1 µM), without a hit: at the highest dose activity, negative = inhibition, usual class: inhibitors | actives 0.66% (n = 230,000) | AID 485360; also: % is scaled to controls: 0 for no effect and ±100 for the full control effect; nearly all actives have a fitted effect of over 60% in size
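First, the protein-peptide complex forms for 30 min at room temperature (L3MBTL1 50 nM, biotinylated H3K9me1 peptide 75 nM). Next, compounds are pin-transferred and incubated 30 min. Finally, AlphaScreen beads are added and read after 30 min.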
HP1b binding inh: inhibitors of HP1-beta chromodomain binding to methylated histone tails. P83916. AlphaScreen HP1-beta / biotin-H3K9me3 peptide binding. Potency, µM (series often up to 114 µM), inactives show at the highest dose activity change, negative = inhibition, usual class: inhibitors. actives 0.56% (n = 390,000). AID 540317; also: nearly all actives have a fitted effect of over 70% in size
Target sequence (P83916 whole entry, looked up): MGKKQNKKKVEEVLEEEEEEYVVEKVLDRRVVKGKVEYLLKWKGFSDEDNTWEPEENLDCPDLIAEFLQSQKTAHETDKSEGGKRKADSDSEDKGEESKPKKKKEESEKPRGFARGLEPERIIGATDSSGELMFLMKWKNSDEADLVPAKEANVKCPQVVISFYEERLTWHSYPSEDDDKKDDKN
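AlphaScreen: HP1-beta (50 nM) preformed 30 min with biotin-H3(1-18)K9me3 peptide (50 nM) in PBS pH 7.4, 0.01% Tween-20. Compound added for 30 min at RT, then streptavidin donor/nickel chelate acceptor beads (10 ug/mL) for 30 min.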
G9a block: inhibitors of human histone lysine methyltransferase G9a; G9a H3K9 monomethylation, AlphaScreen, 2 h; Potency, µM (highest dose often 102 µM), without a hit: at the highest dose activity, negative = inhibition, actives largely listed as inhibitors; Q96KQ7; actives 8.8% (n = 350,000); AID 504332; also: % is scaled to controls: 0 for no effect and ±100 for the full control effect; nearly all actives have a fitted effect of over 75% in size
Target sequence (Q96KQ7 913-1193 limits assumed): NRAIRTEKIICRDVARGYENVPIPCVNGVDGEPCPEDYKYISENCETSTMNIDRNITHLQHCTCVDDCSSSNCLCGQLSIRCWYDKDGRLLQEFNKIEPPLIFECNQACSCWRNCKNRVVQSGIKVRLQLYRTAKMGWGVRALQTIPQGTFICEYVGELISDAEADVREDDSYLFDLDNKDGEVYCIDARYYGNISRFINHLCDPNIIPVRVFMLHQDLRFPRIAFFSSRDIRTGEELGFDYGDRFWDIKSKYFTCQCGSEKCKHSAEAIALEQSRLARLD
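Readings reflect AlphaScreen signal from monomethyl-H3K9 antibody detection. HMT at 20 nM; substrate b-H3K9 500 nM; cofactor SAM 20 uM; 2 h RT reaction; compounds tested as titrations in qHTS with 15 min preincubation.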
JMJD2A Tudor inh: blocks the human JMJD2A Tudor domain. AlphaScreen JMJD2A-Tudor / H3K4me3 peptide binding. Potency, µM (doses to about 114 µM), for inactives: at the top dose activity change, negative = inhibition, most hits filed as inhibitors. AID 504339. actives 4.4% (n = 390,000). O75164; also: % is scaled to controls: 0 for no effect and ±100 for the full control effect; nearly all actives have a fitted effect of over 50% in size
* = called active by the depositor; ? = inconclusive; · = no result given; [ ] = dose if it differs, or a comment. Calls follow the shape of the dose curve; as a rule, active = well fitted curve in the direction sought with a large enough effect; inconclusive = small, poorly fitted or top-dose-only effect, or another doubt; inactive = no such curve, though single readings can be large; an effect the other way counts as inactive or inconclusive. Potency is read from the fitted curve at half-maximal effect.

SMILES	Sfp inh	BAZ2B block	L3MBTL1 block	HP1b binding inh	G9a block	JMJD2A Tudor inh
O=C(O)Cc1sc(-c2ccccc2)nc1-c1ccccc1	-4.7%	-8.0%	9.4%	34.7%	?	-20.8%
Cc1cccc2c1-c1sc(C(=O)N(C)c3cccc(Cl)c3)cc1CO2	·	50.1%	·	107.7%	55.6%[59 µM]	76.0%
Cc1sc(N)nc1-c1c(C)n(C)c2ccccc12	-4.5%	?	·	2.0%	44.7µM*	-31.0%
CN(CCc1ccccn1)S(=O)(=O)c1ccccc1F	11.6%	?	2.4%	29.8%	44.7µM*	?
CCCn1c(C(C)NS(=O)(=O)c2ccccc2)n[nH]c1=S (stereo not drawn)	3.9%	-12.4%	·	41.0%	20µM*	?
CC(C)(C)c1ccc2c(c1)OC(C(=O)N/N=C\c1ccc(-c3cccc(C(=O)O)c3)o1)CO2 (stereo not drawn)	50.1µM*	50.1µM*	15.8µM*	2.9%	39.8µM*	-25.2%
CC(C)C[C@H](N)c1nnc(S(=O)(=O)Cc2cccc(F)c2)o1	17.8µM*	?	·	30.2%	?	-14.5%
Cc1cccc(N2CCN(C(=O)/C=C/c3cccs3)CC2C)c1 (stereo not drawn)	1.5%	?	·	10.4%	-36.1%	-31.5%
CCOc1nc(NCc2ccco2)nc(Nc2ccccc2F)n1	18.9%	1.7%	4.1%	32.5%	-4.9%[59 µM]	-4.4%
Cc1cc(C)cc(NC(=O)C2CCCN(c3cnccn3)C2)c1 (stereo not drawn)	·	-23.3%	·	30.8%	-0.7%[59 µM]	-12.6%
Cc1ccccc1CN1C(=O)c2ccccc2Sc2ccc(C(=O)NCCc3ccccc3)cc21	·	-7.1%	·	4.4%	-2.3%[59 µM]	-13.5%
[O]=[Bi][O]C(=O)[O][Bi]=[O]	22.4%	·	·	·	?	·
Cc1ccc2[nH]c(=O)c(CN(Cc3ccccc3)Cc3nnnn3Cc3ccco3)cc2c1	·	·	·	7.9%[57 µM]	·	-11.5%[57.1 µM]
COc1ccccc1NC(=O)CN1CCN(CC(=O)Nc2ccc(OC)c(OC)c2)CC1	0.4%	-1.6%	·	40.4%	?	-16.7%
CCOc1ccc(CCNC(=O)c2[nH]c3cc(OC)ccc3c2Sc2ccccc2)cc1OCC	·	-1.4%	·	14.0%	-8.8%[59 µM]	-12.6%
CCCS(=O)(=O)N1CCCC(C(=O)NCCCOC)C1 (stereo not drawn)	·	2.4%	·	3.1%	5.2%[59 µM]	-27.2%
COc1ccc(NC(=O)c2c(C)oc3ccc(O)c(CN4CCN(Cc5ccccc5)CC4)c23)cc1	·	-10.4%	·	14.7%	?	-23.3%
C=CC(C)(C)c1c2occc2c(O)c2ccc(=O)oc12	·	·	-5.4%	7.5%	·	-27.2%
Cc1ccccc1Cn1ccc(NC(=O)c2cc3ncc(Br)cn3n2)n1	8.5%	50.1µM*	-29.9%	33.2%	-37.1%	-11.2%
COc1cccc(CNC(=O)CN(C)S(=O)(=O)c2ccc3[nH]c4c(c3c2)CCCC4)c1	·	-33.8%	·	-1.7%	12.6µM*	?
COc1ccccc1-n1c(=S)sc2c(=O)n(Cc3ccco3)c(SC)nc21	-1.2%	-37.8%	1.0%[11.4 µM]	-34.3%	12.6µM*	?
Oc1ccccc1C1=Nc2ncnn2C(c2ccc(F)cc2)C1 (stereo not drawn)	-18.5%	56.2µM*	-1.6%	33.1%	25.1µM*	-20.0%
CC[C@@H](C)[C@H](NC(=O)OC(C)(C)C)c1nnc(S(=O)(=O)Cc2cc(C)ccc2C)o1	?	-0.2%	7.9%	86.8%	79.4µM*	9.5%
CCCNc1ncc2c(=O)[nH][nH]c(=O)c2n1	·	·	·	3.5%	·	20µM*
COc1ccc(CCNC(=O)CCCn2c(=O)c3ccccc3n(CC(=O)Nc3ccc(C)cc3Cl)c2=O)cc1OC	·	?	·	46.6%	20.4%[59 µM]	-17.4%
SMILES	Sfp inh	BAZ2B block	L3MBTL1 block	HP1b binding inh	G9a block	JMJD2A Tudor inh
O=C(COC(=O)c1cnccn1)N=c1sccn1Cc1ccccc1Cl	·	-0.3%	-7.8%	13.9%	56.2µM*	-17.8%
Cc1c(C(=O)N2CCOCC2)oc2c1-c1nn(CC(=O)NCc3ccccc3)cc1CC2	·	?	·	8.0%	-9.2%[59 µM]	-21.6%
Cc1ccccc1OC(C)C(=O)Nc1ccc2c(c1)OCO2 (stereo not drawn)	6.0%	-20.0%	·	17.3%	16.2%	-2.7%
CCN(CC)CCCN1C(=O)C(O)=C(C(=O)c2sc(C)nc2C)C1c1ccc(C)o1 (stereo not drawn)	1.1%	-22.1%	-1.4%	·	-17.1%[59 µM]	·
CCOC(=O)c1sc2nc(CSc3ccccc3)nc(N3CCCN(C)CC3)c2c1C	50.1µM*	50.1µM*	·	?	44.7µM*	14.1µM*
COc1cc(C(=S)N2CCCC2)cc(OC)c1OS(=O)(=O)c1ccc(NC(C)=O)cc1	35.5µM*	-27.9%	2.7%	?	31.6µM*	?
CCCCCn1c(=O)[nH]c2cc(C(=O)NC(C)CC)ccc2c1=O (stereo not drawn)	·	1.6%	·	19.7%	8.2%[59 µM]	11.3%
Cc1[nH][nH]c(=O)c1C(c1ccc(-c2ccccc2C(=O)O)o1)c1c(C)[nH][nH]c1=O	?	35.5µM*	31.6µM*	-0.9%	3.55µM*	89.1µM*
CCN1CCN(c2cc(C)c3cc(NC(=O)c4ccc(OC)c(OC)c4)ccc3n2)CC1	-7.2%	-27.6%	·	11.0%	70.8µM*	-32.8%
O=C(Nc1nc2c(Cl)ccc(Cl)c2s1)c1ccco1	-3.1%	-6.1%	·	28.4%	?	-7.0%
Cc1ccc2oc(C(=O)Nc3c(C(=O)Nc4ccccc4)oc4ccccc34)cc(=O)c2c1	·	3.4%	·	32.1%	-5.8%[59 µM]	-20.1%
CCOC(=O)c1c(NC(=O)CSc2nnc(C)s2)sc2c1CCN(C)C2	17.8µM*	-36.3%	5.3%[11.4 µM]	23.2%	4.47µM*	?
Cc1cc(C)n2nc(C(=O)NCCc3ccccc3)nc2n1	?	2.3%	·	7.0%	?	-23.7%
CCCCOc1ccc(-c2nc(=S)[nH][nH]2)cc1	-5.8%	-7.3%	·	2.6%	1.26µM*	-19.0%
OC[C@H]1OC(O)[C@@H](O)[C@@H](O)[C@H]1O (stereo partly drawn)	-8.8%	·	·	·	·	·
Cc1ccc(-c2csc(N3CCN(c4cc5c(cc4Cl)nc(C(C)N)n5CCCO)CC3)n2)cc1 (stereo not drawn)	-4.9%	-31.3%	-3.5%	34.8%	13.3%	-35.7%
O=C(CSc1ncnc2sccc12)Nc1ccc(S(=O)(=O)N2CCOCC2)cc1	·	9.5%	-11.9%	15.4%	44.7µM*	-3.4%
C/C(CC(=O)Nc1ccc(N(C)C)cc1)=N\NC(=O)c1ccccn1	-23.3%	56.2µM*	-9.1%	?	50.1µM*	?
O=C(NC(=S)Nc1ccc(N2CCCCC2)cc1)c1cccs1	?	14.1µM*	?	39.8µM*	14.1µM*	35.5µM*
COc1ccc(-c2nc3c(c4c2C[C@H](c2ccccc2)OC4)CN(S(=O)(=O)c2ccc4c(c2)OCCN4C)CC3)c(C)c1	-4.5%	·	·	·	·	·
S=c1[nH]ccn1-c1c(Cl)cccc1Cl	4.9%	-11.8%	3.3%	25.4%[57 µM]	10µM*	1.8%
